Measured values as given in article PMC4336329 (PLoS ONE, 2015).
The whole screen tested about 310,000 compounds, of which about 14,000 (4.5%) showed an effect of 50% or more. The effect is printed as a negative number. The full list was thinned out, with strong results kept by preference.

molecular target: human ether-à-go-go-related gene (hERG) potassium channel (human, UniProt Q12809); assay: primary screen, population patch clamp on CHO cells stably expressing hERG; higher = less effect of the substance
Sequence (Q12809 whole entry, looked up): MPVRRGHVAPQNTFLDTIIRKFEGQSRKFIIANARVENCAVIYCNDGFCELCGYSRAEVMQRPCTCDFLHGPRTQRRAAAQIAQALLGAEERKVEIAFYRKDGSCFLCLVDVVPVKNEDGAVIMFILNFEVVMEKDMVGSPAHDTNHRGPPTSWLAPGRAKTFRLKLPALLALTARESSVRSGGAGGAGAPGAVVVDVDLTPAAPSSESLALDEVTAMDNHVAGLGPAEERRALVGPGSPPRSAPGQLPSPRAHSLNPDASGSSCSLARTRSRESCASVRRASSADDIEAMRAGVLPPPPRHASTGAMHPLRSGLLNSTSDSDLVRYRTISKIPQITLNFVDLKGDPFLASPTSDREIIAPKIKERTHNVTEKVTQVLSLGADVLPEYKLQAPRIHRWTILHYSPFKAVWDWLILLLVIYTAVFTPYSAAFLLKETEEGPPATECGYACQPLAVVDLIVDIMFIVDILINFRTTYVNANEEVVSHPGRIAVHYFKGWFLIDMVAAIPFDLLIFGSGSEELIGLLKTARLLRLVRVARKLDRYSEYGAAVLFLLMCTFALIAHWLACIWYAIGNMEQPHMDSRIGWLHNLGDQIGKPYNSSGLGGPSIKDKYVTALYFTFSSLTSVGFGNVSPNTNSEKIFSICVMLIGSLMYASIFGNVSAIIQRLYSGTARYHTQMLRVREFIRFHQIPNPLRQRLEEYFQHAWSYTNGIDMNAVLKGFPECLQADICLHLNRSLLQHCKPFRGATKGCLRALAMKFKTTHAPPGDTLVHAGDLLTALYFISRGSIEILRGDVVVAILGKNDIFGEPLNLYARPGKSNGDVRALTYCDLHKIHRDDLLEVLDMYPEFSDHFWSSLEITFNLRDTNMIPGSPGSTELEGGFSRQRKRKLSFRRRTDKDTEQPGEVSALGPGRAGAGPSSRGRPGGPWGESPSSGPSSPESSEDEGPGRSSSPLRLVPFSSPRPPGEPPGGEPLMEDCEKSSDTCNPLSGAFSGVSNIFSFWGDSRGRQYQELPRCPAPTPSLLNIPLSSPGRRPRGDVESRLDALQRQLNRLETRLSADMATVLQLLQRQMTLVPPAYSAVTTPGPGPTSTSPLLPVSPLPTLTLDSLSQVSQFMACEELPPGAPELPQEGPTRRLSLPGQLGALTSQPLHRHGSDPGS
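Also: peak tail current of the secondary pulse compared with the same well before compound.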

Structure (SMILES) | hERG current change (%, negative = inhibition) at 10uM
CCCCC(=O)NC(=S)Nc1nnn(CCC)n1 | 9.55%
CN(Cc1ccc(Cl)cc1Cl)C(=O)c1cc(=O)c2ccccc2o1 | -53.4%
CCOc1ccc(C(=O)NCC(=O)NC(C)c2ccc(-n3ccnc3)cc2)cc1OCC (centres unmarked) | -77.4%
Cc1ccc(-n2nc3c(c2NC(=O)c2ccco2)CS(=O)(=O)C3)cc1 | -25.7%
COc1ccc(/C=C2\SC(=O)N(CC(=O)NCCCn3ccnc3)C2=O)cc1 | -44.5%
COc1ccc(C(=O)N2CCN(c3ccccn3)CC2)cc1 | 3.55%
O=C(N/N=C/c1c(F)c(F)c(F)c(F)c1F)c1cc(-c2ccccc2)nc2ccccc12 | 6.92%
CN(CC(=O)Nc1ccccc1C(F)(F)F)C(=O)c1cc2c(s1)CCCCC2 | -29.2%
COc1ccc(OC)c(NC(=O)CSc2ccc3nnc(-c4cccnc4)n3n2)c1 | -61.1%
O=C1c2ccccc2C(=O)N1c1ncn[nH]1 | 11.3%
COc1ccc(C(=O)ON=C2CCN(C)CC2)cc1.Cl | 12.8%
O=C(NCCN1CCCCC1)Nc1ccc(F)cc1 | -13.1%
Cc1c(-c2ccccc2)[n+](=O)c(-c2ccco2)c(C)n1[O-] | 7.02%
O=C(C#Cc1ccccc1)Nc1ccc(F)cc1 | 10.1%
Cc1ccc(C)c2[nH]c(=O)c(CN(Cc3cccnc3)C(=S)NCc3ccco3)cc12 | -61.1%
N=c1c2c(ncn1CCCO)Oc1cc(O)ccc1C2c1ccccc1 (centres unmarked) | -33.7%
Cc1sc2nc(CN3CCOCC3)nc(NCCc3ccccc3)c2c1C | -30%
O=C(CN1CCOCC1)Nc1cc([N+](=O)[O-])ccc1Cl | -17%
O=C(CSc1nc2ccccc2c(=O)n1Cc1ccco1)N1CCN(c2ccccc2)CC1 | -74.9%
CCC(=O)Nc1ccc(NC(=O)c2cccc3ccccc23)cc1 | 23.9%
COc1ccc(/C=C/C(=O)NCCc2nc3ccccc3[nH]2)cc1 | 26.4%
COc1ccccc1C(=O)NCC(=O)Nc1cccnc1 | 20.5%
CC1CCN(C(=O)c2cc3c(=O)n4ccccc4nc3s2)CC1 | 18.7%
CCn1cnc2cc(NCc3ccncc3)ccc21 | 6.89%
CCCOc1cccc(C(=O)NC(=S)Nc2ccc(N3CCN(C)CC3)cc2)c1 | 1.67%
COc1ccc(-c2ccc(NS(=O)(=O)c3cc([N+](=O)[O-])ccc3C)cc2)nn1 | -25.5%
CCN(CC)c1nc(N2CCN(C)CC2)nc2ccccc12.Cl | -44.3%
CCCN1C2CCCC1CC(NC(=O)NC1CCCCC1)C2 (centres unmarked) | -12.4%
Cc1ccc(OCCCCN2CCc3ccccc3C2)cc1.Cl | -34.9%
